Values joined by “and” are separate entries in the source; they are usually repeats but may differ in a detail not shown here. Identical values can stand only once. Active and inactive are the calls of the source.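 How the source made its calls, unless noted: active means inhibition at or above 50% relative to wild type and mutant plate controls; inactive means inhibition below 50%.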

Assay [1] is described as follows: inhibitors of TNFa-induced NFkB p65 translocation, primary screen, imaging, HUVEC, MLSMR starter and 10KST1 sets (AID 438;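 active means inhibition above 20% together with a positive visual image hit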;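 further: compound added about 3h40 before a 20 min TNFalpha stimulation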;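 on inhibition: signal is the nuclear over cytoplasmic p65 intensity ratio per well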). As to conditions: HUVEC TNFa-induced p65 nuclear translocation; cell count: measured here: nuclei count (cytotoxicity indicator), at 2.08 µM unless noted; inhibition: at 2 µM, stronger effect = higher value unless noted.
Assay [2] in a line: reduction of polyQ htt aggregates in cells – imaging, exon1htt(103Q)mCFP cells, high-content imaging, primary screen (AID 483;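 active means visual image review flags a hit and inhibition of aggregation exceeds 20%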;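 further: compound exposure lasted 3 days before fixation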;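 on nuclei count: percent of the per-plate median nuclei count of sample wells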). As to conditions: exon1htt(103Q)mCFP cell line, aggregate imaging, at 2 µM; inhibition of aggregation: stronger effect = higher value; nuclei count: measured here: cell count, toxicity.
A short description of assay [3]: endothelial E-selectin expression blockers – imaging, HUVEC, immunofluorescence, MLSMR starter and 10KST1 sets, primary screen (AID 487;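 active means visually confirmed hit in the image check and inhibition above 20%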;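 on inhibition: signal is fraction of cell area covered by stained E-selectin grains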;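 on nuclei count: 100% = median nuclei count of all wells on the same plate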). Conditions: HUVEC TNFalpha-induced E-selectin immunofluorescence imaging, at 2 µM; inhibition: stronger effect = higher value; nuclei count: measured here: cell number, toxicity.
Assay [4] is described as follows: Primary imaging screen for DUSP6 inhibitors that restore phospho-Erk in transfected HeLa cells, chemical complementation (AID 609;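 active means compounds giving at least 50% inhibition in the cell-based MKP-3 phosphatase rescue imaging test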;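 on inhibition: phospho-Erk level distribution per well compared with pooled transfected vehicle control wells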). Conditions: HeLa MKP-3 transfected, phospho-Erk imaging KS statistic, at 10 µM.
Assay [5] addresses Dual specificity protein phosphatase 6 (Homo sapiens) (UniProt Q16828). Described as above. Conditions: HeLa MKP-3 transfected, phospho-Erk imaging KS statistic, at 10 µM, stronger effect = higher value.
Assay [6] addresses Voltage-gated potassium channel subunit beta-2 (Rattus norvegicus) (UniProt P62483). Nature of the assay: inhibitors of rat Kvbeta2 reductase activity – biochemical, NADPH fluorescence, primary screen (AID 622;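 active means fluorescence slope higher than the sample average by over 3 SD, cut at about -0.22 in these data, passing the limit was not always enough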;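 further: slope of raw intensity against log time taken from 70 to 1610 s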). As to conditions: recombinant KvBeta, 4-cyanobenzaldehyde reduction, at 10 µM, stronger effect = higher value.
The target is the same in assay [7]. Nature of the assay: enhancers of rat Kvbeta2 NADPH turnover – biochemical, NADPH fluorescence, primary screen (AID 623;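 active means NADPH fluorescence slope more negative than the mean of all samples by about 3 SD, 99.7% confidence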;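 further: fluorescence intensity change per second fitted from 20 to 320 s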). Conditions: Recombinant KvBeta, NADPH fluorescence decrease slope, 10 min; at 10 µM; stronger effect = lower value.
Assay [8] concerns the target Alpha-2C adrenergic receptor (Homo sapiens) (UniProt P18825). As to the kind of experiment: compounds altering alpha2C-coupled GIRK flux – cell-based, HEK293 alpha2C/GIRK1/2, thallium flux, primary screen (AID 624;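 active means fluorescence slope after compound addition differing from the mean of all screened samples at 99.7% confidence, in either direction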;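 further: slope of fluorescence ratio to pre-addition baseline per second over 15 to 24 s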). Conditions: thallium flux BTC fluorescence, at 10 µM, actives lie on both sides.
Assay [9] is described as follows: inhibitors of larval lipid processing in zebrafish, primary screen, whole organism, PED6 fluorescence, gall bladder and intestine (AID 686;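 active means a full or partial loss of lipid-probe fluorescence in the fish gall bladder, intestine or both, judged by eye; inactive means no fluorescence loss, or compound toxic to the fish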;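 further: larvae 5 to 7 days old with five fish per well; signal comes from phospholipase A2 cleavage of quenched PED6 carried via bile; overnight exposure to compound and PED6 before scoring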). Conditions: Zebrafish larvae PED6 lipid processing, fluorescence scoring.
Assay [10] can be described thus: loss of swimming-algae plug formation – whole organism, Chlamydomonas reinhardtii, WT vs cilia-less mutant, absorbance, 96-well, primary screen (AID 463189).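 Further: 0% = wild type cc124 cells in DMSO and 100% = ciliumless bld1 mutant cells.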 Conditions: Chlamydomonas reinhardtii gravitaxis, OD600 absorbance, 2 days; at 10 µM; stronger effect = higher value.
Assay [11] is described as follows: blockers of RIG-like receptor reporter activation – cell-based, Sendai virus stimulus, luciferase, 10K MLSCN set, TLR/RLR signaling modifier project, primary screen (AID 602276;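 active means inhibition at or above 50% at 10 µM; inactive means inhibition below 50%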;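 further: firefly luciferase from ISG56 promoter only with Renilla not read in this screen; 0% = Sendai virus plus DMSO and 100% = medium plus DMSO without virus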). Conditions: HEK293 RL24 IRF3 luciferase reporter, at 10 µM, stronger effect = higher value.
Assay [12] is described as follows: TLR3 IRF3 reporter activation blockers – cell-based, poly I:C stimulus, luciferase, 10K MLSCN set, primary screen (AID 602277;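 active means inhibition of the reporter signal at or above 50%; inactive means inhibition below 50%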). As to conditions: HEK293-TLR3 RL24 IRF3 luciferase reporter, at 10 µM, stronger effect = higher value.
The target of assay [13] is Muscarinic acetylcholine receptor M4 (Homo sapiens) (UniProt P08173). As to the kind of experiment: M4-linked GIRK flux change, two-sided – cell-based, HEK293 M4/GIRK, thallium flux, BTC-AM, M4 allosteric agonist project, primary screen (AID 625;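 active means fluorescence slope after compound addition differing from the mean of all tested samples at 99.7% confidence, mostly higher but some lower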;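 further: thallium influx through GIRK channels coupled to M4 in HEK293 cells with BTC-AM dye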). As to conditions: at 10 µM, actives lie on both sides.
Muscarinic acetylcholine receptor M4 (Homo sapiens), sequence (P08173 whole entry, looked up): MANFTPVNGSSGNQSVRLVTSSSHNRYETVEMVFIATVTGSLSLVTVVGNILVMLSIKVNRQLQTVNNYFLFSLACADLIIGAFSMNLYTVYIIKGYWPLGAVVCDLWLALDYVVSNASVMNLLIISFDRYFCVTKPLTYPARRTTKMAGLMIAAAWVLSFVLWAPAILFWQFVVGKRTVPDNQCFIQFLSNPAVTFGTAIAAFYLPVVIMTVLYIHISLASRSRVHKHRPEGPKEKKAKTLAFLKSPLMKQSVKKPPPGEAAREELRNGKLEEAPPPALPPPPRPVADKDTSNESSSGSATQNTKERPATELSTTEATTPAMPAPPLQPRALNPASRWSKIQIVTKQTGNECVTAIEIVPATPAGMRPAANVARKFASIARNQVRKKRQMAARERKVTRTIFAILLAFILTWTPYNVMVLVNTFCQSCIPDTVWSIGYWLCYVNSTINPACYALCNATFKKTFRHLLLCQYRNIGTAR
Where [14] appears, read: measured here: cell density z-score.
[15] abbreviates: measured here: nuclear c-Myc green intensity z-score.
[16] abbreviates: measured here: nuclear pErk red intensity z-score, stronger effect = higher value.

Alpha-2C adrenergic receptor (Homo sapiens), sequence (P18825 whole entry, looked up): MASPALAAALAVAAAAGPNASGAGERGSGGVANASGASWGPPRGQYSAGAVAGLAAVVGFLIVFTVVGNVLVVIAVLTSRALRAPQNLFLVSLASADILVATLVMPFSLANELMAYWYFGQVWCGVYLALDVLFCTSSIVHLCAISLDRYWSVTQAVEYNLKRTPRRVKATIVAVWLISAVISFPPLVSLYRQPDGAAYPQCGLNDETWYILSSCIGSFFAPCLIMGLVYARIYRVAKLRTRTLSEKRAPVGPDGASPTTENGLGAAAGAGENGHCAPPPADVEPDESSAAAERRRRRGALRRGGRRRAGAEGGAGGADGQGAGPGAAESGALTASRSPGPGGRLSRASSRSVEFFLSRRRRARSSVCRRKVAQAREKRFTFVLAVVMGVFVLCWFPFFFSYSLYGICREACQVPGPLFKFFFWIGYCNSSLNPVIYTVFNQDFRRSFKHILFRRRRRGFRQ
Voltage-gated potassium channel subunit beta-2 (Rattus norvegicus), sequence (P62483 whole entry, looked up): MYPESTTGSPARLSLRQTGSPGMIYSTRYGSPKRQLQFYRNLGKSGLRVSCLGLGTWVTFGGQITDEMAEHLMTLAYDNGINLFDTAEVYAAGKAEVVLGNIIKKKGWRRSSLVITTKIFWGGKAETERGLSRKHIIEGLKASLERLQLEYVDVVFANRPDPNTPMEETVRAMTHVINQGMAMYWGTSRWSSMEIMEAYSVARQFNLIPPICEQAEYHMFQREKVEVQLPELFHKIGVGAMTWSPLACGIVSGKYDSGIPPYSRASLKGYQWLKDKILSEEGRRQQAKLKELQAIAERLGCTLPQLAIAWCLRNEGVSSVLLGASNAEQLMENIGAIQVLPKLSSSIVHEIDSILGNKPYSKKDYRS
Dual specificity protein phosphatase 6 (Homo sapiens), sequence (Q16828 whole entry, looked up): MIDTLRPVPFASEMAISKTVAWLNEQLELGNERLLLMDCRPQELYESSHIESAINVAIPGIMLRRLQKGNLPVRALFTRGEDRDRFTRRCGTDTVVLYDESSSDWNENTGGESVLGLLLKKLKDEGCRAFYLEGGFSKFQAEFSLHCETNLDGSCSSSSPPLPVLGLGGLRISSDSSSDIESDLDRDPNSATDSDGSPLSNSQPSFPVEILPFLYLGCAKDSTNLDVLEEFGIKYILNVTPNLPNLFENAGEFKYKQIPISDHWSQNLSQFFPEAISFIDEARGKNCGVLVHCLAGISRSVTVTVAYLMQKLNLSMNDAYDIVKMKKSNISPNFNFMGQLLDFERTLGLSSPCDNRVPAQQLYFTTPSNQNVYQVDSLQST

In assay [1], `CC(CCc1ccccc1)NC(C)C(O)c1ccc(O)cc1` (centres undefined) showed a cell count of 697. Further, the inhibition in [1] is 2% (inactive); in assay [3], -54.5% (inactive); in [5], 10.2% (inactive); in assay [10], 8.38% (inactive) and -4.76% (inactive); in assay [11], -11.1% (inactive); in assay [12], 12% (inactive). For the same compound, the inhibition of aggregation in [2] was 19.5% (inactive). In addition, the nuclei count in [2] came to 96.6%; in assay [3], 119%. The figures for the z-score in assay [4] (setting [14]), in [4] (setting [15]) and in assay [4] (setting [16]) were -0.115, -1.79 and -1.46, respectively. Also, the fluorescence slope in assay [6] was -0.468 (inactive). Besides, in assay [7], the NADPH fluorescence slope is 4.8e-05 (inactive). For the same compound, in assay [8], the slope was 0.00919 (inactive). Also, the compound was classed as inactive in [9].

For the compound `CC1=C(C(=O)OC(C)C)[C@]2(C(=O)N(CC(N)=O)c3ccccc32)C(C#N)=C(N)O1`, in assay [1], the cell count stood at 568. The inhibition in assay [1] is -7.6% (inactive); in assay [3] it was -47.2% (inactive); in [5] it was -0.624% (inactive); in [10] it was 1.76% (inactive); in assay [11], 15.6% (inactive); in [12], 21.9% (inactive). Besides, the inhibition of aggregation in assay [2] is -10.5% (inactive). In addition, the values for the nuclei count in [2] and in assay [3] were 87.4% and 126%, respectively. Also, the values for the z-score in assay [4] (setting [14]), in [4] (setting [15]) and in [4] (setting [16]) were 1.04, -0.385 and -1.8, respectively. The fluorescence slope in assay [6] is -0.435 (inactive); in [13], 0.00529 (inactive). Further, the NADPH fluorescence slope in assay [7] was -5.8e-05 (inactive). The slope in assay [8] is 0.00458 (inactive). Besides, the compound was classed as inactive in [9].

Take `CC(C)[C@@]1(NC(=O)[C@@H]2C=C3c4cccc5[nH]cc(c45)C[C@H]3N(C)C2)O[C@@]2(O)[C@@H]3CCCN3C(=O)[C@H](Cc3ccccc3)N2C1=O`: the cell count in [1] stood at 584. Moreover, the inhibition in [1] is -0.4% (inactive); in [3], -22.9% (inactive); in assay [5], 10.2% (inactive); in [10], 1.14% (inactive) and 21.5% (inactive); in assay [11], 22% (inactive); in [12], 13.1% (inactive). The inhibition of aggregation in assay [2] is 7.1% (inactive). The results for the nuclei count in assay [2] and in [3] were 99.7% and 114%, respectively. Besides, the z-score in assay [4] (setting [14]) is 0.234; in [4] (setting [15]), 0.806; in [4] (setting [16]), -0.53. Also, the fluorescence slope in assay [6] was -0.477 (inactive). The NADPH fluorescence slope in assay [7] is -1e-05 (inactive). The slope in assay [8] was 0.00405 (inactive).

`CN1[C@@H]2CC[C@H]1CC(OC(=O)C1C=Nc3ccccc31)C2` (some centres undefined): the cell count in assay [1] worked out at 619. Besides, the inhibition in [1] is 0.8% (inactive); in [3], -33.8% (inactive); in assay [5], 8% (inactive); in assay [10] it was -4.66% (inactive); in [11] it was -81.8% (inactive); in assay [12], 52.8% (active). For the same compound, the inhibition of aggregation in assay [2] was -36% (inactive). Besides, the nuclei count in [2] amounted to 99.6%; in assay [3] it was 116%. In addition, the z-score in [4] (setting [14]) is -1.01; in assay [4] (setting [15]), -0.312; in assay [4] (setting [16]) it was 0.0205. For the same compound, in assay [6], the fluorescence slope is -0.448 (inactive). Besides, in [7], the NADPH fluorescence slope was -6.1e-05 (inactive). Besides, the slope in assay [8] was 0.00567 (inactive). For the same compound, the compound was called inactive in assay [9].

`C[N+]1(C)CCc2cc3c(cc2[C@H]1[C@@H]1OC(=O)c2c1ccc1c2OCO1)OCO3` registered a cell count in [1] of 633. The inhibition in assay [1] was 1.1% (inactive); in assay [3] it was -58% (inactive); in assay [5] it was 19.2% (inactive); in assay [10], 6.58% (inactive) and 16.9% (inactive); in assay [11], 12.6% (inactive); in assay [12], 45.3% (inactive). Moreover, the inhibition of aggregation in [2] is -10.4% (inactive). The nuclei count worked out at 110% in assay [2] and 109% in [3]. Further, the results for the z-score in [4] (setting [14]), in [4] (setting [15]) and in assay [4] (setting [16]) were 0.571, -0.122 and -0.447, respectively. In addition, in [6], the fluorescence slope was -0.486 (inactive). For the same compound, the NADPH fluorescence slope in assay [7] was -3.8e-05 (inactive). The slope in [8] was 0.00504 (inactive).

Source of the values: PubChem BioAssay.
